High-throughput results (PubChem BioAssay)
This is one part of a sample in which hits are shown more often than they occur.
AMA1-RON2 inh: AMA1-RON2 (P. falciparum) interaction inhibition. AlphaScreen AMA1-biotinylated RON2 peptide binding. Potency, µM (top dose mostly 58.2 µM), for inactives: top-dose activity change, negative = inhibition, usual class: inhibitors. 0.2% of 360,000 active;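 also: potency is read from the fitted curve at half-maximal effect; 0% = vehicle wells and -100% = peptide control; nearly all actives have a fitted effect of over 45% in size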
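AMA1 (3D7) with his tag at 25 nM final met compounds first, then biotinylated RON2 peptide at 25 nM; detection used donor plus acceptor beads, 10 µg/mL apiece, read by AlphaScreen after 30 min at room temperature.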
SARS PLP yeast: inhibitors of SARS-CoV papain-like protease in yeast. S. cerevisiae expressing SARS-CoV PLpro, growth rescue. Potency, µM (highest dose often 32.9 µM), without a hit: at the top dose activity, positive = growth rescue, actives largely listed as activators. 0.19% of 330,000 active. AID 485353; calls by dose curve; also: potency is read from the fitted curve at half-maximal effect; 0% is about no effect; nearly all actives have a fitted effect of over 55% in size
AmpC inh detg: inhibitors of E. coli AmpC beta-lactamase with detergent. 0.041% of 370,000 active. AmpC hydrolysis of nitrocefin, absorbance 480 nm, 0.01% Triton. Potency, µM (doses to about 114 µM), without a hit: at the highest dose activity change, negative = inhibition, hits mostly inhibitors;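 also: potency is read from the fitted curve at half-maximal effect; 0% = no-compound wells and -100% = no-enzyme wells; nearly all actives have a fitted effect of over 25% in size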
Target sequence (P00811 whole entry, looked up): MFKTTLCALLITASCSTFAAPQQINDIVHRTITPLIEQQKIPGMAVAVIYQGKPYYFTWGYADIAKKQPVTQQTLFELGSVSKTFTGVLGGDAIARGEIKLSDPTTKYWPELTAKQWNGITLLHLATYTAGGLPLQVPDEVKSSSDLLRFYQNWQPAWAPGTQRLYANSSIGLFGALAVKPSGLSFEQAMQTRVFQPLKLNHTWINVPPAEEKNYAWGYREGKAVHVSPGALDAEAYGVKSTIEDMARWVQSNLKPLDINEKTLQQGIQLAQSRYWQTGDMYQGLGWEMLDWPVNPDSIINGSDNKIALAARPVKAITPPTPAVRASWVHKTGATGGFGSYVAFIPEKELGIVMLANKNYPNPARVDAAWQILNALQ
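AmpC (5.3 nM in the dispensed reagent) in 20 mM phosphate pH 7.0 with 0.01% (detergent screen) or 0.0001% Triton X-100 was preincubated with compounds for 15 min at room temperature. Nitrocefin was then added from an 800 uM solution, and hydrolysis was followed at 480 nm.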
AmpC inh no detg: AmpC beta-lactamase inhibition without detergent; AmpC nitrocefin hydrolysis, absorbance 480 nm, 0.0001% Triton; Potency, µM (titrated, usually from 57.1 µM), for inactives: at the top dose activity change, negative = inhibition, hits mostly inhibitors; 0.52% of 330,000 active;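 also: potency is read from the fitted curve at half-maximal effect; plate controls were no compound for no effect and no enzyme for full effect; nearly all actives have a fitted effect of over 20% in size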
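AmpC (5.3 nM in the dispensed reagent) in 20 mM phosphate pH 7.0 with 0.01% (detergent screen) or 0.0001% Triton X-100 was preincubated with compounds for 15 min at room temperature. Nitrocefin was then added from an 800 uM solution, and hydrolysis was followed at 480 nm.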
Cycloheximide cs: counter-screen for Shiga toxin inhibitors: cycloheximide protein synthesis inhibition. cell reporter, cycloheximide protein synthesis inhibition counterscreen. max response, %. 12% of 300,000 active. AID 2314; in the data active = max response mostly above about 13%, no sharp cut-off; inactive = mostly below about 14%; also: read at 38.3 µM for the half of the compounds with a filed dose; 0% is about no effect
Shiga inhibitor: inhibitors of Shiga toxin in Vero cells. Vero cells, Shiga toxin protein synthesis inhibition reporter. 9.2% of 290,000 active. AID 2315. inhibition, % at 38.7 µM; in the data active = inhibition mostly above about 28%, no sharp cut-off; inactive = mostly below about 43%; also: 0% is about no effect
* = called active by the depositor; u = inconclusive; x = not tested or not shown; + = active, no number; [ ] = another dose, or the depositor's remark. Unless noted, calls follow the shape of the dose curve; as a rule, active = well fitted curve in the direction sought with a large enough effect; inconclusive = small, poorly fitted or top-dose-only effect, or another doubt; inactive = no such curve, though single readings can be large; an effect the other way counts as inactive or inconclusive.

SMILES | AMA1-RON2 inh | SARS PLP yeast | AmpC inh detg | AmpC inh no detg | Cycloheximide cs | Shiga inhibitor
COc1nc(-c2ccc(C)cc2)ccc1-c1noc(-c2ccccc2Br)n1 | x | x | 22% | x | x | x
CCCCCCc1cc2cc(S(=O)(=O)c3ccc(F)cc3)c(=O)oc2cc1O | 14% | 12% | -4% | -48% | -1 | -13
CC1CCN(S(=O)(=O)c2ccc(NC(=O)c3cccs3)cc2)CC1 | -2% | -2% | u | 28µM* | -5 | -1
COc1ccc(-c2nnc(SCc3c(C)noc3C)o2)cc1 | 0% | -7% | u | 3% | 27* | 68*
O=C(O)c1ccc(NC(=O)c2cccc(NC(=O)c3cccs3)c2)cc1 | 8% | -4% | -2% | 9% | -3 | 16
CCOCCCNC(=S)Nc1cc(OCC)c(NC(=O)c2ccco2)cc1OCC | -7% | 0% | 9% | -8% | -1 | -10
O=C(CNC(=O)c1cc(-c2ccccc2)nn1-c1ccccc1)Nc1ccccc1Br | 3% | x | x | x | x | x
O=C(O)CSc1nc2sc3c(c2c(=O)n1Cc1ccccc1)CCCCC3 | -3% | -3% | -15% | -20% | 26* | 40*
CC(=O)c1cccc(NC(=O)NCCc2c[nH]c3ccccc23)c1 | -19% | 2% | -7% | -26% | 12* | 26
O=C(c1cc(COc2ccc(F)cc2Cl)on1)N1CCSCC1 | -3% | -3% | 5% | 0% | 62* | 67*
O=C(NC1CC1)C1C2C3C4CC5C3C5C4C12 (centres undefined) | 4% | -7% | -6% | -12% | 7 | -6
Cc1ccc(C(=O)NC(=S)NNC(=O)c2ccccc2O)cc1 | 4% | 4% | -15% | -19% | 19* | 54*
CCOC(=O)C1=C(C)N=C2SCCC(=O)N2C1c1cc(Br)ccc1OC (centres undefined) | 1% | x | x | x | x | x
CCn1nc(C)c(/C=N/NC(=O)c2nc3nc(C)cc(C)n3n2)c1C | 26% | 0% | -7% | -2% | 0 | 15
CCOC(=O)c1ccc(NC(=O)Cn2nnc3ccccc32)cc1 | 13% | -4% | -12% | -20% | 32* | 92*
CCC(C)c1ccc(OCc2ccc(C(=O)OC)o2)cc1 (centres undefined) | 32% | 0% | -9% | -3% | 101* | 149*
Cc1ccc2cc(CN(Cc3ccccc3)Cc3nnnn3C3CCCC3)c(=O)[nH]c2c1 | 9% | -7% | u | 53% | 3 | 22
NC(=S)N/N=C/c1ccc(-c2cccc([N+](=O)[O-])c2)o1 | 25% | 14% | -8% | -31% | 14* | 34
CCOc1ccc(C(=O)NCc2cccs2)cc1 | -6% | 5% | -16% | -1% | 14 | 83*
COc1cccc2nc3cc(C)c(C)cc3nc12 | -6% | -11% | 6% | 34% | 59* | 59*
Cc1ccc(C(=O)NCCC(=O)N2CCC3(CC2)NCCc2[nH]cnc23)cc1C | -9% | -4% | -6% | -4% | 11* | -2
CC1(C)Cc2c(c(N3CCOCC3)nc3sc(C(=O)Nc4ccc(Cl)cc4)c(N)c23)CO1 | -2% | -1% | 18% | -1% | 8 | -11
COc1cc2ccccc2nn1 | -3% | 0% | 6% | -17% | -2 | 9
CSc1ccccc1OCc1cc(C(=O)N2CCCC(C)C2)no1 (centres undefined) | 0% | 7% | -4% | -9% | 27* | 89*
CC1CCC(NC(=O)C(=O)Nc2ccc3c(c2)OCO3)CC1 (centres undefined) | 15% | 3% | 8% | -27% | 57* | 116*
O=C(COC(=O)Cc1ccccc1F)Nc1ccc2c(c1)OCCO2 | 13% | -33% | 1% | -9% | 33* | 59*
Nc1nc(N)c2sc3nc(C(F)(F)F)cc(C(F)(F)F)c3c2n1 | 3% | 1% | -3% | 19% | -3 | -4
CCc1cc2c(=O)[nH]c(N3CCCC3)nc2s1 | 9% | 9% | -16% | -17% | 28* | +
O=C(c1ccco1)N1CCN=C1SCc1cccc(F)c1 | 14% | 9% | 4% | -20% | 7 | 15
